For experiment [1], the target named is High affinity nerve growth factor receptor (Homo sapiens) (UniProt P04629). Particulars: at 1 µM.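 Further: each value is the mean percent inhibition of TRKA.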
The target in experiment [2] is BDNF/NT-3 growth factors receptor (Homo sapiens) (UniProt Q16620). The settings on record: at 0.1 µM.
For experiment [3] the target is unchanged. Particulars: at 1 µM.
Experiment [4] addresses NT-3 growth factor receptor (Homo sapiens) (UniProt Q16288). Particulars: at 0.1 µM.
Experiment [5] has the same target. The settings on record: at 1 µM.
The target in experiment [6] is T1, Tyrosine-protein kinase TXK (Homo sapiens) (UniProt P42681).
T1 sequence (whole entry): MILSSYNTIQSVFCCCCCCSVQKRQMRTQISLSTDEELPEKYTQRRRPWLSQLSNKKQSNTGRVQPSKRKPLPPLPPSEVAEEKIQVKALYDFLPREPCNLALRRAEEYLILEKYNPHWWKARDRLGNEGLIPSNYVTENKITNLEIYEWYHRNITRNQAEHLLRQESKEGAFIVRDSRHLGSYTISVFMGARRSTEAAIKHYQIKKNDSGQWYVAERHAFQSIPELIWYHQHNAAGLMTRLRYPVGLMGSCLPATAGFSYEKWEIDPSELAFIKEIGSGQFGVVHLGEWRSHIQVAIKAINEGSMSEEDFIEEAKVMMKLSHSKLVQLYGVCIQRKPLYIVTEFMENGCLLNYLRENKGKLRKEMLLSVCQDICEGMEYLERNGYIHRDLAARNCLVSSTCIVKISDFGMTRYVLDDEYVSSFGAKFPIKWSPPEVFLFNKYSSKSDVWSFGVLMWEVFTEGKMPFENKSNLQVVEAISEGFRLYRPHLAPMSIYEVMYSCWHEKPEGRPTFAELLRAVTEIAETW
Particulars: at 0.1 µM.

The target of experiment [7] is T1, Tyrosine-protein kinase TXK (Homo sapiens). The settings on record: at 1 µM.
Experiment [8] addresses Non-receptor tyrosine-protein kinase TYK2 (Homo sapiens) (UniProt P29597). The settings on record: at 0.1 µM.
The target in experiment [9] is T2, Dual specificity protein kinase TTK (Homo sapiens) (UniProt P33981).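 Further: reported figures are mean TTK inhibition at 1 µM.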
T2 sequence (whole entry): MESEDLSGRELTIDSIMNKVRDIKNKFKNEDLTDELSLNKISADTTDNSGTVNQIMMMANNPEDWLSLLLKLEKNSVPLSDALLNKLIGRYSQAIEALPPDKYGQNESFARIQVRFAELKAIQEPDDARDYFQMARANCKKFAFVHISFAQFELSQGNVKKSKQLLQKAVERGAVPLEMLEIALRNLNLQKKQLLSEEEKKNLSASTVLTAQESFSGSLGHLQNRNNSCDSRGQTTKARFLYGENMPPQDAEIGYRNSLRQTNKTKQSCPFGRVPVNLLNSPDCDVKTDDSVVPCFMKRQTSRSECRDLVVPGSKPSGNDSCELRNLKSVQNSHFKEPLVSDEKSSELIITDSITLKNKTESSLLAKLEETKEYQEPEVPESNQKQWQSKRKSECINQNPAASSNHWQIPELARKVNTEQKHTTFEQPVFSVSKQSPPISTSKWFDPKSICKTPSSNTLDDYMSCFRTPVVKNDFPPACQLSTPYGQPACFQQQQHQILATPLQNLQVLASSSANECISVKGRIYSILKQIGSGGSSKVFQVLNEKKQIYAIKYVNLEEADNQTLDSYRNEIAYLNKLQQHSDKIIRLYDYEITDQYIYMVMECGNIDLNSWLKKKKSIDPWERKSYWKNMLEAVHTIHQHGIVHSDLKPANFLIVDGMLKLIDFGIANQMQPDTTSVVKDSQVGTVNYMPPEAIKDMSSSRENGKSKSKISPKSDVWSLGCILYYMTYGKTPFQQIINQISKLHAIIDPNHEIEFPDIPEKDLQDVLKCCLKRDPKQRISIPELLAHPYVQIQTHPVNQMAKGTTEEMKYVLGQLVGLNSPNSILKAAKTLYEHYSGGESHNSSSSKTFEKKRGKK
Particulars: at 1 µM.

In experiment [10] the target is T3, Aurora kinase A (Homo sapiens) (UniProt O14965).
T3 sequence (whole entry): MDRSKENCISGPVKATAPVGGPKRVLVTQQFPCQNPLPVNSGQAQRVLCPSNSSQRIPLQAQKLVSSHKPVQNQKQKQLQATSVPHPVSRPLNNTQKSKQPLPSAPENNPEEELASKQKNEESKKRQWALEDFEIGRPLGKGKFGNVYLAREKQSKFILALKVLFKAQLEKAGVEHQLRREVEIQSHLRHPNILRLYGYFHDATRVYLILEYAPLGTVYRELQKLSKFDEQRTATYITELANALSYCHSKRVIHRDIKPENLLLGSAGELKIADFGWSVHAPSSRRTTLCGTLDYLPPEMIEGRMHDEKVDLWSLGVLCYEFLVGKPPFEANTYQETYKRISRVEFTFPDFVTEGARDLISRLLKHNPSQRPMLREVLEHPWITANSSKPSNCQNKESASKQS
The settings on record: at 0.1 µM.

Experiment [11] has as its target T3, Aurora kinase A (Homo sapiens). The settings on record: at 1 µM.
Experiment [12] deals with Aurora kinase B (Homo sapiens) (UniProt Q96GD4). The settings on record: at 0.1 µM.
Experiment [13] has the same target. Particulars: at 1 µM.
Experiment [14] concerns the target T4, Aurora kinase C (Homo sapiens) (UniProt Q9UQB9).
T4 sequence (whole entry): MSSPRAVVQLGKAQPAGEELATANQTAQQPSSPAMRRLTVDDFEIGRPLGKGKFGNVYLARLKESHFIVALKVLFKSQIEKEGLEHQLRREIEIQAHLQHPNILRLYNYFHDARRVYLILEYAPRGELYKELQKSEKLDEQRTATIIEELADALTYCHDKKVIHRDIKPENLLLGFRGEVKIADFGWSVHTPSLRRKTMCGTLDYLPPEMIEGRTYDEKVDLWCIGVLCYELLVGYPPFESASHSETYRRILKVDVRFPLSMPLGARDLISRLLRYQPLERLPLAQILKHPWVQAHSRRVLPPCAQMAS
The settings on record: at 0.1 µM.

For experiment [15], the target named is T4, Aurora kinase C (Homo sapiens). Particulars: at 1 µM.
Experiment [16] has as its target Serine/threonine-protein kinase 10 (Homo sapiens) (UniProt O94804). The settings on record: at 0.1 µM.
For experiment [17] the target is unchanged. The settings on record: at 1 µM.
Experiment [18] deals with T5, Mitogen-activated protein kinase kinase kinase kinase 2 (Homo sapiens) (UniProt Q12851).
T5 sequence (whole entry): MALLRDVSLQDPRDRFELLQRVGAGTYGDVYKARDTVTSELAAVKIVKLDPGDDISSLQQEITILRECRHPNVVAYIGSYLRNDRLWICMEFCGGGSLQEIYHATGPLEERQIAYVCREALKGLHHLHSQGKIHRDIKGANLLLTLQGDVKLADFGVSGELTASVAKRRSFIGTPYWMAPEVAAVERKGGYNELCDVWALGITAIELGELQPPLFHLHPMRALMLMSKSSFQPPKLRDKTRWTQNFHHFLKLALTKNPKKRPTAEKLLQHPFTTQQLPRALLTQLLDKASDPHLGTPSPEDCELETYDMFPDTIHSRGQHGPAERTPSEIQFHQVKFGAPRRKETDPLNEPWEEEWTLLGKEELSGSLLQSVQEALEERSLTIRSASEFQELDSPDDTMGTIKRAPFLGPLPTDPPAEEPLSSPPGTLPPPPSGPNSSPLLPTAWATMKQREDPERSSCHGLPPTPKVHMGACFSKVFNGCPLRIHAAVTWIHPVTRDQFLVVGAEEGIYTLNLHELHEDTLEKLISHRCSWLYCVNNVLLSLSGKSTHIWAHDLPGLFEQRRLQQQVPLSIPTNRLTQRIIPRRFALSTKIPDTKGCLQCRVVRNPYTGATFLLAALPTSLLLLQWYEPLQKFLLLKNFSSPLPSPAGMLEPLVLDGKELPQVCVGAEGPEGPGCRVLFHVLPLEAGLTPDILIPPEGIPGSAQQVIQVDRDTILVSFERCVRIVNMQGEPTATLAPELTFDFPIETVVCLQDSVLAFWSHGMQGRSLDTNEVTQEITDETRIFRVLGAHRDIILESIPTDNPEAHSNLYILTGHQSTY
The settings on record: at 0.1 µM.

In experiment [19] the target is T5, Mitogen-activated protein kinase kinase kinase kinase 2 (Homo sapiens). Particulars: at 1 µM.
Experiment [20] addresses Mitogen-activated protein kinase kinase kinase kinase 4 (Homo sapiens) (UniProt O95819). The settings on record: at 0.1 µM.

As usually defined, the inhibition is the change of the read-out against control, counted positive when it falls.

Chain of Mitogen-activated protein kinase kinase kinase kinase 4 (Homo sapiens) (O95819 2-1239 limits assumed): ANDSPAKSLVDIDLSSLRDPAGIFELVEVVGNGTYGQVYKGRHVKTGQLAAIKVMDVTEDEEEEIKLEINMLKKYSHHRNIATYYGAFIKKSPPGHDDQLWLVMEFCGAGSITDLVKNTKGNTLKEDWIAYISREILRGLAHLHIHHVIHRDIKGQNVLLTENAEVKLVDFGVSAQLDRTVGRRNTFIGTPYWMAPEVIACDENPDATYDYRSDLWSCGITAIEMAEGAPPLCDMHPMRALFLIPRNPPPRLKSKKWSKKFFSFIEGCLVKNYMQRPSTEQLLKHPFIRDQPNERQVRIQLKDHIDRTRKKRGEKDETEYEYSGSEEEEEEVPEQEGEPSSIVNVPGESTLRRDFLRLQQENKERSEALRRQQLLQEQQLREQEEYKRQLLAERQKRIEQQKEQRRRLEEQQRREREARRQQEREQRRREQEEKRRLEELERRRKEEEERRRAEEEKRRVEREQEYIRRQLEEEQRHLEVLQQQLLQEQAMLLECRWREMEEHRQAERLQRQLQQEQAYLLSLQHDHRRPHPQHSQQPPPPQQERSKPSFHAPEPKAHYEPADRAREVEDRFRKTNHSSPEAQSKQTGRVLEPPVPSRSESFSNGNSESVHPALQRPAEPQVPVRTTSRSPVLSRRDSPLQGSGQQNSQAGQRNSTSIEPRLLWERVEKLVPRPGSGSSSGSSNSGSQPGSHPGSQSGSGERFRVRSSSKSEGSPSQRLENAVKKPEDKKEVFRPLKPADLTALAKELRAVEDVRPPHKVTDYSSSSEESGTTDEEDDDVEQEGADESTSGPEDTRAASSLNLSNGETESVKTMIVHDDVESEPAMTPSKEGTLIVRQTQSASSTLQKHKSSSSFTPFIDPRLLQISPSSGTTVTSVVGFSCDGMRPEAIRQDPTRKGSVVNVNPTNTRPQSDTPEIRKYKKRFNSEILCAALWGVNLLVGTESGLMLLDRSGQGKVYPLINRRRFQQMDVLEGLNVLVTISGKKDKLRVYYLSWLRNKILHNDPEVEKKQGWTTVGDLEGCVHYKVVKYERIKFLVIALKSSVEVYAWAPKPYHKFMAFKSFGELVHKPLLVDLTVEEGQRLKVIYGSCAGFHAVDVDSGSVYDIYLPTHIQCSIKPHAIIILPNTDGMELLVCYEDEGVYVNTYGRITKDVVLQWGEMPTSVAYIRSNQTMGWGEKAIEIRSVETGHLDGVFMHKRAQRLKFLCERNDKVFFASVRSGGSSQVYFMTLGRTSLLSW
Chain of BDNF/NT-3 growth factors receptor (Homo sapiens) (Q16620 32-822 limits assumed): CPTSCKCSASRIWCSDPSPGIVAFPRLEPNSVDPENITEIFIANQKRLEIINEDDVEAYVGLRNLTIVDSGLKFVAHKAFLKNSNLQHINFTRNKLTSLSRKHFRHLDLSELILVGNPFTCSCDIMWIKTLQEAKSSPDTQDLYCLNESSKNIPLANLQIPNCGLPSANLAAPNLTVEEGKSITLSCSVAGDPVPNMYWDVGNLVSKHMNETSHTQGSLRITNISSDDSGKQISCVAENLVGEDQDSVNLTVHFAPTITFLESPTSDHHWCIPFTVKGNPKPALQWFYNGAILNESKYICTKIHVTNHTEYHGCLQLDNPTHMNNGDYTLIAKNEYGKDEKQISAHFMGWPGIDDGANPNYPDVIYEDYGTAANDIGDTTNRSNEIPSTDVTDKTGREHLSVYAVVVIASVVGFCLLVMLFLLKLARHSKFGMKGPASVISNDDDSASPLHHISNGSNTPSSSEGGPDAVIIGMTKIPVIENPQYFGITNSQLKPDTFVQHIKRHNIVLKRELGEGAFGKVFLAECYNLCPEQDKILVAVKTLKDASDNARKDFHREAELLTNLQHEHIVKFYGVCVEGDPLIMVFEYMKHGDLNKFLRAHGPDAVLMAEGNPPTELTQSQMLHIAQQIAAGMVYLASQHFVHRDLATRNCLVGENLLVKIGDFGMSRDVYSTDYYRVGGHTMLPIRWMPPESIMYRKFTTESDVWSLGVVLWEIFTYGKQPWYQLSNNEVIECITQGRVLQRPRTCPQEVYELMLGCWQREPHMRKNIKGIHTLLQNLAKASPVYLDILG
Chain of Non-receptor tyrosine-protein kinase TYK2 (Homo sapiens) (P29597 whole entry): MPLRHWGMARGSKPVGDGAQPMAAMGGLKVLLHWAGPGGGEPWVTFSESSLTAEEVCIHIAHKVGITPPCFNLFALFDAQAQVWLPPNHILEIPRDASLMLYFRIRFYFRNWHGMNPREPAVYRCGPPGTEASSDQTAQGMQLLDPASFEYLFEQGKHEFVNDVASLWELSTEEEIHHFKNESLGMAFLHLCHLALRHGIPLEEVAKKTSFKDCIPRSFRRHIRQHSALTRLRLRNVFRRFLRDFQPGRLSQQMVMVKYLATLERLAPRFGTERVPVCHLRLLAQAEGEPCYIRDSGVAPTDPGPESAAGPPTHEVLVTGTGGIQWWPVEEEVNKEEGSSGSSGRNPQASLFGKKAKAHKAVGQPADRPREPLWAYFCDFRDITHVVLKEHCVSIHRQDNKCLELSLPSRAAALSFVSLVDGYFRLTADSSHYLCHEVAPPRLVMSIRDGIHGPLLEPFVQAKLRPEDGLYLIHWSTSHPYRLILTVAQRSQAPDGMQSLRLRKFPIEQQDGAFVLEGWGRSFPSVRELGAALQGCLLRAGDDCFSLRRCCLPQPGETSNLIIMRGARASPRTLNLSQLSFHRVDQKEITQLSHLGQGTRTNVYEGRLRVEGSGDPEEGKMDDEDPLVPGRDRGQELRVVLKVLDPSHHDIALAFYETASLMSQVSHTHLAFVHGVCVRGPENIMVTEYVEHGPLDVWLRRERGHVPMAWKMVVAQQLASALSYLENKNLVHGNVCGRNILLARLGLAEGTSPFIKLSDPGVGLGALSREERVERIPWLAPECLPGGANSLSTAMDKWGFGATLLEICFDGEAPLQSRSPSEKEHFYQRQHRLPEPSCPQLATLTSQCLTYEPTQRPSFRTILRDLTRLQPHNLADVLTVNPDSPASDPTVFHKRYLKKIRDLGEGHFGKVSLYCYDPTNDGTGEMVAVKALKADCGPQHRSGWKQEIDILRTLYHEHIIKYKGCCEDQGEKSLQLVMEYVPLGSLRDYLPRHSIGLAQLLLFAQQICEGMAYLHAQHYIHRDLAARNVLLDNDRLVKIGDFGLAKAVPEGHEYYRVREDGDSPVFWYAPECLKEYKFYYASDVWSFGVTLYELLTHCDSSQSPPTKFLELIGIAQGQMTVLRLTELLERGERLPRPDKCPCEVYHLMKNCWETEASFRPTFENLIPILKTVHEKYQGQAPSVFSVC
Chain of NT-3 growth factor receptor (Homo sapiens) (Q16288 32-839 limits assumed): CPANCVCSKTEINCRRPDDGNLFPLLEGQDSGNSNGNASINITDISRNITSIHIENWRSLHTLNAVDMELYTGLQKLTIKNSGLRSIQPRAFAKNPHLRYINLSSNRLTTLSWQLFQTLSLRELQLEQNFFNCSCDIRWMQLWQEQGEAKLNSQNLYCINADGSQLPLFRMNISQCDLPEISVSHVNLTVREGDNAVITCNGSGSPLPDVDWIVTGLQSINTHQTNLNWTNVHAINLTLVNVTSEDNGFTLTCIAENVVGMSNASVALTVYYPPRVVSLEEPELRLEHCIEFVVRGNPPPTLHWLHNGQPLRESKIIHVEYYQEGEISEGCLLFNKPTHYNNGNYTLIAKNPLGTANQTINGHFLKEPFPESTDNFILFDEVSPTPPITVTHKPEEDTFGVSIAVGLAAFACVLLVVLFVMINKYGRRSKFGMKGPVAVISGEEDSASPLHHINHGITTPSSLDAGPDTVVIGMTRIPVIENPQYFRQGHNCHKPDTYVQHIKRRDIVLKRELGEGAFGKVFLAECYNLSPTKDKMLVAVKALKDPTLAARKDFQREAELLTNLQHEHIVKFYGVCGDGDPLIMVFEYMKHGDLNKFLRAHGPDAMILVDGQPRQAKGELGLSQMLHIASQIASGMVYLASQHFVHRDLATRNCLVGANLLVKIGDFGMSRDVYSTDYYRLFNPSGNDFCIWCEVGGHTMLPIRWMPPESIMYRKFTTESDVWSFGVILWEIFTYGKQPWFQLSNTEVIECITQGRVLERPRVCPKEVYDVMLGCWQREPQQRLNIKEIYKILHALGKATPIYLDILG
Chain of High affinity nerve growth factor receptor (Homo sapiens) (P04629 33-796 limits assumed): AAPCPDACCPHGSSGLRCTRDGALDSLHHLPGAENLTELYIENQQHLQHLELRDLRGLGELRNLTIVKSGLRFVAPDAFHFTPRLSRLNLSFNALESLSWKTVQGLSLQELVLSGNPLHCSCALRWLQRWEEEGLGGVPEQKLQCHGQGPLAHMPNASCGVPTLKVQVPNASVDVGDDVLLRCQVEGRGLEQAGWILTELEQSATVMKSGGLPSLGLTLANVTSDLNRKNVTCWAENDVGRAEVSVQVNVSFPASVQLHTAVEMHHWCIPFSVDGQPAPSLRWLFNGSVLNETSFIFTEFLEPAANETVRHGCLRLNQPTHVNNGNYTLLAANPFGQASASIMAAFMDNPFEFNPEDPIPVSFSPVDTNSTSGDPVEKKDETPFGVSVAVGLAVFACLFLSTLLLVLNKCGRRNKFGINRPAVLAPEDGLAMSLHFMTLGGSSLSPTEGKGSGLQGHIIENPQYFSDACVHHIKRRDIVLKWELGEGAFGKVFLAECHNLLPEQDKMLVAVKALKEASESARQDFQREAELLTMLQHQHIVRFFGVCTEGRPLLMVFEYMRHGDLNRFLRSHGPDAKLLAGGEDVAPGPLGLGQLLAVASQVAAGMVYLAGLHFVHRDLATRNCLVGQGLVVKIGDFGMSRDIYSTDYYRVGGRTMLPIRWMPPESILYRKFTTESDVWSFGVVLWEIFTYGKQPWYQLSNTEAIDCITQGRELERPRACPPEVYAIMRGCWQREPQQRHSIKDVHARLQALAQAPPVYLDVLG

For `O=C(Nc1n[nH]c2nc(-c3ccco3)ccc12)C1CC1`, the inhibition in [1] came out at 3.29%; in experiment [2], 0.95%; in [3] it was 2.36%; in experiment [4], 1.6%; in experiment [5], 5.42%; in experiment [6], 2.21%. Also, the inhibition in [7] was 2.84%; in [8], -1.75%; in [9], -0.72%; in [10], 2.22%; in experiment [11], 11.4%; in experiment [12] it was 1.7%. Moreover, the inhibition in [13] was determined as 8.39%; in experiment [14], 1.88%; in experiment [15], 7.39%; in [16], 4.1%; in experiment [17], 9.62%; in experiment [18], 0.49%. Moreover, the inhibition in [19] worked out at 4.84%; in experiment [20], 4.17%.
`COc1cc(C)c(N(C)C(=O)CN(C)C)cc1Nc1nc(Nc2cccc(F)c2C(N)=O)c2cc[nH]c2n1`: the inhibition in experiment [1] is 1.31%; in [2], 0.94%; in experiment [3], -2.87%; in [4] it was 1.87%; in [5] it was -1.19%; in experiment [6], -1.41%. Further, the inhibition in experiment [7] is -0.09%; in experiment [8], 0.02%; in experiment [9], 25.7%; in experiment [10], -0.3%; in experiment [11] it was -1.19%; in experiment [12], -3.04%. The inhibition in experiment [13] was -0.55%; in experiment [14] it was -3.75%; in experiment [15], 4.56%; in [16] it was 1.37%; in experiment [17], 2.05%; in [18], 2.17%. Besides, the inhibition in [19] was found to be 3.67%; in experiment [20] it was 0.4%.
In the case of `NCc1ccc(-n2c(-c3nonc3N)nc3cnccc32)cc1`, the inhibition in experiment [1] was determined as 2.81%; in [2], 3.11%; in experiment [3] it was 1.99%; in [4], 3.14%; in experiment [5], 2.31%; in experiment [6], 1.78%. Moreover, the inhibition is 3.57% in [7]; -7.21% in [8]; 10.1% in [9]; 3.62% in [10]; 8.79% in [11]; 3.64% in experiment [12]. Further, the inhibition in experiment [13] came out at 12.4%; in [14] it was 3.83%; in experiment [15] it was 18.8%; in experiment [16], 8.16%; in [17] it was 24.2%; in experiment [18] it was 3.62%. Further, the results for the inhibition in experiment [19] and in [20] were 18.2% and 10.1%, respectively.
In the case of `NS(=O)(=O)c1ccc(N/N=C2\C(=O)Nc3ccc(C(=O)NCCCn4ccnc4)cc32)cc1`, the inhibition in experiment [1] came to 12%; in experiment [2] it was 9.05%; in experiment [3], 43.2%; in experiment [4] it was 9.74%; in [5] it was 44.2%; in experiment [6], 3.46%. Moreover, the inhibition in experiment [7] was 4.42%; in experiment [8] it was -2.26%; in [9], 71.3%; in [10], 5.44%; in experiment [11], 49.9%; in [12] it was 1.38%. Also, the inhibition in experiment [13] came out at 17.8%; in [14] it was 3.31%; in [15], 23.2%; in [16] it was 6.25%; in [17], 12.2%; in [18], 3.32%. Besides, the inhibition in experiment [19] was found to be 8.35%; in [20], 10.8%.

These data come from ChEMBL document CHEMBL1961873, “Compounds: GSK PKIS; Assays: Nanosyn kinase panel” (2012).
